Beta cell apopt: blocks beta cell apoptosis; 300,000 tested, 0.8% active; INS-1E cytokine-induced death, ATP luminescence, 48 h; percent of positive-control rescue, neutral wells zero; AID 435005; protection from apoptosis, % (no concentration beside the values);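 active = Every replicate reaches about 75%, or at least half do and their mean reaches it too, limit read from the data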;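 note: 0% = cytokine-treated negative control wells and 100% = positive control rescue; higher means more ATP so stronger rescue from cytokine killing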
Gli-Sufu antag: blocks Gli-Sufu signaling in a luciferase reporter | inhibition, % at 5 µM | Sufu-KO-LIGHT fibroblasts, Gli luciferase reporter luminescence | 340,000 tested, 0.74% active;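 active = inhibition above about 55%, limit read from the data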;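 note: 0% = DMSO-treated cells and 100% = wells with medium but no cells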
Jurkat NFkB inh: inhibitors of the PMA/ionomycin-induced NF-kB reporter in Jurkat cells | 330,000 tested, 0.53% active | AID 435003 | inhibition, % at 4 µM | PMA/ionomycin-induced NF-kB luciferase reporter, luminescence; in the data active = inhibition above about 50%
697 NFkB inh: lowers PMA/ionomycin-induced NF-kB signal in 697 B cells. 697 B-cell NF-kB luciferase reporter, 16 h. inhibition, % at 4 µM. 330,000 tested, 0.33% active. AID 435022; in the data active = inhibition above about 35%
697 NFkB conf: inhibitors of the PMA/ionomycin-induced NF-kB reporter in 697 B cells, retest. shares compounds with 697 NFkB inh. 697 B-cell NF-kB luciferase, 16 h. inhibition, % at 4 µM. 2,000 tested, 35% active; in the data active = inhibition mostly above about 28%, no sharp cut-off; inactive = mostly below about 22%
The depositor's hits bear a star; i = inactive; . = no result shown. Compounds with a hit are over-represented: about 1.8% of the library has one in this group of screens.

SMILES | Beta cell apopt | Gli-Sufu antag | Jurkat NFkB inh | 697 NFkB inh | 697 NFkB conf
CC(C)(CSc1ncccn1)NS(=O)(=O)c1ccccc1 | . | -0.3 | 3.3 | 39.3* | 5.7
CCOC(=O)Cc1csc(NC(=S)NC(=O)c2ccccc2)n1 | -7.3 | -1.3 | -4.5 | -11.8 | .
CC1(C)Nc2cccc3cccc(c23)N1 | . | -6.7 | . | . | .
COc1ccc2cc(-c3cc(C(=O)O)c4ccccc4n3)ccc2c1 | 12.8 | -120.9 | -18.5 | -344.5 | -351.0
CCN1C(=O)c2cccc3c(S(=O)(=O)Nc4ccncc4)ccc1c23 | . | 7.3 | -1.1 | 37.3* | 9.6
CN(C)c1ccc(/C=N/NC(=O)c2ccccc2)cc1 | 8.4 | -95.2 | -30.5 | -77.9 | .
COC(=O)c1ccc(Cl)c(NS(=O)(=O)c2ccc3c(c2)OCCO3)c1 | 2.0 | 26.9 | 11.6 | -63.8 | .
O=C(N=Nc1c(O)n(C2OC(=O)c3ccccc32)c2ccccc12)c1ccco1 (stereo not drawn) | -5.9 | . | -19.4 | -23.9 | .
CCCCCc1c(C)nc(Nc2nc(C)c3cc(OC)ccc3n2)[nH]c1=O | 41.3 | -6.0 | 31.4 | 39.0* | 4.3
O=C(NCCc1ccccc1)C1=COCCO1 | . | -60.2 | -64.1 | -55.9 | .
CC1=CC(C)(C)Nc2ccc(C)cc21 | -6.6 | -19.9 | -11.9 | -28.1 | .
CC(C)CN(C(=O)COC(=O)C12CC3CC(CC(C3)C1)C2)c1c(N)n(Cc2ccccc2)c(=O)[nH]c1=O | 98.7* | 31.1 | 13.6 | 50.4* | 52.0*
COc1ccccc1/C=N/Nc1cc(C)nc2ccc(C)cc12 | -1.3 | -16.2 | -32.8 | -50.6 | .
COc1cc(-c2noc(CCCC(=O)Nc3ccc(C(N)=O)cc3)n2)cc(OC)c1OC | -2.4 | 5.3 | 1.7 | 21.7 | .
CCOC(=O)[C@H]1[C@H]2COc3ccccc3[C@@H]2N2C(=O)c3ccc(C)cc3NC(=O)[C@@]12C | -1.1 | -10.8 | 11.3 | 36.1* | 18.5
COc1ccc(-c2nc(NC(=O)c3n[nH]c(=O)c4ccccc34)sc2C)cc1 | 19.9 | 7.0 | -41.6 | i | -52.5
CCOc1cccc(CN2CCC(n3nccc3NC(=O)C3CC3)CC2)c1O | . | 11.3 | 5.8 | 13.0 | .
O=c1cc[nH]c2ccc(Cl)cc12 | 1.7 | 0.0 | -12.3 | 0.1 | .
N#CCc1nn2c(-c3ccccc3)ccnc2c1C#N | 4.2 | . | 5.2 | 3.7 | .
CCOC(=O)C1C(=O)C=C(C)C(C(=O)OCC)C1c1cccc([N+](=O)[O-])c1 (stereo not drawn) | 1.6 | 19.1 | 8.1 | 2.0 | .
Cc1nn(C(C)(C)C)c(OC(=O)c2ccc(Br)o2)c1Sc1ccccc1 | 7.0 | 6.8 | 8.8 | 36.3* | 31.1*
O=C(NC1CCCN(Cc2ccc(Cl)cc2)C1)c1c(F)cccc1F (stereo not drawn) | . | 12.6 | -5.2 | 5.2 | .
O=C(CCc1ccccc1)Nc1ccnn1C1CCN(C/C=C/c2ccccc2)CC1 | -4.5 | -4.2 | 12.1 | 6.1 | .
O=C(Oc1cccc(/C=N/Nc2nc(N3CCOCC3)nc(N3CCOCC3)n2)c1)c1ccco1 | 1.5 | 8.9 | -6.4 | 44.3* | 24.6*
CC(=O)Nc1ccc2nc(C)n(Cc3ccc(Cl)cc3)c(=O)c2c1 | -7.8 | -28.9 | -20.4 | -12.9 | .
SMILES | Beta cell apopt | Gli-Sufu antag | Jurkat NFkB inh | 697 NFkB inh | 697 NFkB conf
Cc1nnc2c3ccccc3c(-c3ccccc3)nn12 | -28.3 | 20.5 | -7.2 | 43.4* | 32.2*
CC(=O)c1ccc(NC(=O)c2cnn3ccccc23)cc1 | -0.2 | 4.0 | 0.4 | 36.4* | 17.1
COCc1cc(=O)[nH]c(Cc2c(Cl)cccc2Cl)n1 | . | 2.4 | -2.4 | 20.1 | .
CCN1C(=O)c2cccc3c(S(=O)(=O)NCC4CCCO4)ccc1c23 (stereo not drawn) | -11.6 | 17.1 | 1.1 | 37.5* | 59.3*
COc1ccc(NC(=O)c2ccc(Br)o2)cc1 | 4.7 | -89.2 | -63.7 | -43.0 | .
O=C1CCc2cc(S(=O)(=O)NCc3ccc(F)cc3)cc3c2N1CC3 | . | -4.4 | -12.4 | 6.0 | .
CCN1C(=O)c2cccc3c(S(=O)(=O)Nc4ccccc4)ccc1c23 | -9.5 | 42.2 | -1.6 | 52.2* | 43.2*
Nc1ccccc1SCC(=O)Nc1nc(-c2ccccc2)cs1 | -10.7 | 0.9 | 23.1 | 46.7* | 40.3*
CC1CCCC(NC(=O)CCCn2ncn3c(cc4occc43)c2=O)C1C (stereo not drawn) | 4.0 | -6.2 | 6.4 | 3.3 | .
Cc1cc(N(C)C)ccc1N=Nc1ccc(N)cc1 | 38.7 | 18.4 | -9.8 | 69.0* | 79.0*
Cc1ccc(/C=C/c2nnc(-c3cccc(C)c3)o2)cc1 | -6.3 | -3.9 | -35.4 | -70.7 | .
CC(=O)C(C)n1c(CN2CCN(C(=O)c3ccco3)CC2)nc2c1c(=O)n(C)c(=O)n2C (stereo not drawn) | -3.4 | -1.9 | -1.3 | 0.1 | .
Cc1c(CCC(=O)NCCCn2ccnc2)c(=O)oc2c(C)c3oc4c(c3cc12)CCCC4 | -8.8 | -3.7 | 17.9 | 38.1* | 22.6*
Cc1nnc(OCc2nc3ccccc3n2C)c2ccccc12 | -2.5 | -36.3 | 4.3 | -16.2 | .
COc1ccc(C(=O)OCC(=O)Nc2sccc2C(N)=O)cc1OC | 1.0 | -7.6 | -5.2 | -17.6 | .
COc1cc(C(=O)N[C@H](C(=O)Nc2nnc(C3CC3)s2)C(C)C)cc(OC)c1OC | -7.3 | 1.4 | 22.9 | 32.3 | .
Cc1cccc(C(=O)O/N=C(\N)c2ccc(Cl)cc2)c1 | -0.6 | -91.8 | -56.6 | -115.0 | .
COc1ccccc1NC(=O)N1CCN(c2ccc3nnc(-c4ccc(F)cc4)n3n2)CC1 | 5.8 | 19.9 | 7.5 | 35.1* | 9.2
Cc1ccc(-c2nn3c(C)nnc3c3ccccc23)cc1S(=O)(=O)NCc1ccco1 | 20.2 | 24.9 | 0.1 | 42.6* | 43.3*
COc1ccc(-c2ccc(C)cc2)cc1[C@H]1[C@H]2C=CC[C@@H](C)[C@@H]2C(=O)N1Cc1ccccc1 | 5.9 | 7.1 | 14.3 | 41.3* | 49.3*
CC1=CC(C)(C)Nc2ccc(OC(=O)CN3C(=O)CCC3=O)cc21 | . | 6.0 | 6.1 | 64.5* | 47.9*
Cc1nn(-c2ccccc2)c(Cl)c1C(=O)N1CCN(C)CC1 | 2.4 | 2.5 | -6.2 | -7.0 | .
COc1ccc(-c2ccc(OC)c([C@H]3[C@H]4C=CC[C@@H](C)[C@@H]4C(=O)N3Cc3ccccc3)c2)cc1 | 8.7 | 23.1 | 13.2 | 54.4* | 39.3*
O=C(CN1C(=O)S/C(=C\c2ccc(Cl)cc2)C1=O)NCCCn1ccnc1 | 11.7 | 13.5 | -15.0 | -35.4 | .
N#Cc1cnn2c(C(F)(F)F)c3c(nc12)CCCC3 | 2.1 | -3.4 | 9.1 | 11.2 | .
CC(=O)CCSc1ncnc2sc(-c3ccccc3)cc12 | -11.5 | -75.1 | -126.1 | -336.3 | -163.9

Compound activity as filed in PubChem BioAssay.
